Assay outcomes as filed in PubChem.
Shown are actives, neighbours in structure and some others; about 11% of the full set was active somewhere.
JMJD2A Tudor: inhibitors of human JMJD2A Tudor domain; 390,000 tested, 4.4% active; AlphaScreen JMJD2A-Tudor / H3K4me3 peptide binding; Potency, µM (highest dose often 114 µM), inactives show at the top dose activity change, negative = inhibition, actives largely listed as inhibitors; note: potency is the fitted concentration of half-maximal effect; % is set by controls: 0 for no effect and ±100 for the full control effect; nearly all actives have a fitted effect of over 50% in size
HP1b chromo inh: blocks HP1-beta chromodomain binding to methylated histone tails | AlphaScreen HP1-beta / biotin-H3K9me3 peptide binding | Potency, µM (series often up to 114 µM), for inactives: at the highest dose activity change, negative = inhibition, hits mostly inhibitors | 390,000 tested, 0.56% active | P83916; note: potency is the fitted concentration of half-maximal effect; nearly all actives have a fitted effect of over 70% in size
Target sequence (P83916 whole entry, looked up): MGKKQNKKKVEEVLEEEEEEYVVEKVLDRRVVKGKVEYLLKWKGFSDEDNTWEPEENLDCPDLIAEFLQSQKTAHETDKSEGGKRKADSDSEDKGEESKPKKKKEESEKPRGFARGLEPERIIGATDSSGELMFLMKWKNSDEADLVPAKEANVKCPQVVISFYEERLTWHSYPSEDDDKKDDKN
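Compound inhibition of the preformed complex between 50 nM HP1-beta and 50 nM biotinylated H3K9me3 peptide was read by AlphaScreen. Buffer was PBS pH 7.4 with 0.01% Tween-20. Incubations ran 30 min at room temperature, with 10 ug/mL donor/acceptor beads.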
G9a block: inhibitors of human histone lysine methyltransferase G9a. Potency, µM (doses to about 102 µM), inactives show at the top dose activity, negative = inhibition, usual class: inhibitors. 350,000 tested, 8.8% active. Q96KQ7. G9a H3K9 monomethylation, AlphaScreen, 2 h; note: potency is the fitted concentration of half-maximal effect; % is set by controls: 0 for no effect and ±100 for the full control effect; nearly all actives have a fitted effect of over 75% in size
Target sequence (Q96KQ7 913-1193 limits assumed): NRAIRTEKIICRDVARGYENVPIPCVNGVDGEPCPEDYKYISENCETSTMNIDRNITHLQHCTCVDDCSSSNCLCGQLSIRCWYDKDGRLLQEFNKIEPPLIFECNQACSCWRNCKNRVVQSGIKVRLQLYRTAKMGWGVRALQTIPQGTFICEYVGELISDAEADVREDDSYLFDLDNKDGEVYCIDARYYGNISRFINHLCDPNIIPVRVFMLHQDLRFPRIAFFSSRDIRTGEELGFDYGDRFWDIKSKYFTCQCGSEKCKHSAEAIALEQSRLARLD
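Enzyme 20 nM + cpd, 15 min RT; add b-H3K9 pep 500 nM / SAM 20 uM; 2 h RT; anti-H3K9me1 Ab 0.5 ug/mL + SA donor / anti-rabbit acceptor beads 20 ug/mL each, 10 min; AlphaScreen read.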
L3MBTL1 block: L3MBTL1 (human) inhibition | Q9Y468 | Potency, µM (series often up to 57.1 µM), for inactives: at the top dose activity, negative = inhibition, hits mostly inhibitors | AlphaScreen L3MBTL1–H3K9me1 peptide binding | 230,000 tested, 0.66% active; note: potency is the fitted concentration of half-maximal effect; % is set by controls: 0 for no effect and ±100 for the full control effect; nearly all actives have a fitted effect of over 60% in size
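Read-out is AlphaScreen signal from streptavidin donor and nickel chelate acceptor beads (10 ug/mL final each) bridging L3MBTL1 (50 nM) and biotinylated K9-monomethylated H3(1-15) peptide (75 nM), after 30 min compound exposure at room temperature.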
BAZ2B block: inhibitors of human BAZ2B bromodomain. 360,000 tested, 4.4% active. Q9UIF8. Potency, µM (highest dose often 114 µM), for inactives: top-dose activity change, negative = inhibition, most hits filed as inhibitors. AlphaScreen BAZ2B-H3K14Ac peptide displacement; note: potency is the fitted concentration of half-maximal effect; % is set by controls: 0 for no effect and ±100 for the full control effect; nearly all actives have a fitted effect of over 60% in size
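BAZ2B 50 nM plus b-H3(5-23)K14Ac 50 nM, PBS pH 7.4/0.01% Tween-20, 30 min RT; compound added (max 110 uM), 30 min RT; streptavidin donor/Ni-chelate acceptor beads 10 ug/mL final, 20 min dark; AlphaScreen read.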
PI5P4Ka inh: inhibitors of human PI5P4K alpha; P48426; PI5P4Kalpha enzyme, ADP-Glo luminescence, 60 min; hits give low values; max response, %; 330,000 tested, 1.2% active; AID 652105; active = max response of -50% or lower; inconclusive = between -30% and -50%; inactive = -30% or higher; note: value at the top dose of about 77 µM; % is set by controls: 0 for no effect and ±100 for the full control effect
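Human PI5P4Kalpha with substrate in 0.038 M HEPES pH 7.4, 0.28 mM EGTA, 0.1% CHAPS, 5% DMSO; reaction started with 5 microM ATP (final), 60 min at room temperature. ADP formed read by ADP-Glo luminescence.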
Active calls of the source: *; ! = repeats disagree; [ ] = remark or other dose. Unless noted, calls come from the whole dose curve; as a rule, active = well fitted inhibition curve with a large enough effect; inconclusive = small, poorly fitted or top-dose-only effect; inactive = no such curve, though single readings can be large or run the other way.

Screening CCOCCCNC(=O)/C(C#N)=C/c1cc(OC)c(O)c([N+](=O)[O-])c1 returned JMJD2A Tudor -23%, HP1b chromo inh -17%, G9a block 50µM*, L3MBTL1 block -16%, BAZ2B block inconclusive and PI5P4Ka inh -64*.
Screening CCNc1ncc2nc(C)c(=O)n(C3CC3)c2n1 returned G9a block 9%[0.501 µM].
`Cc1ccc(S(=O)(=O)NCC(=O)OCC(=O)NCCc2ccccc2)cc1` gave JMJD2A Tudor -3%, HP1b chromo inh 27%, G9a block -54%, L3MBTL1 block -9%, BAZ2B block -6% and PI5P4Ka inh -3.
COc1ccccc1NC(=O)CSCc1cc(=O)c2cccc(Cl)c2[nH]1 was read as JMJD2A Tudor 3%, HP1b chromo inh 27%[57 µM], G9a block -5%[59 µM] and BAZ2B block 2%.
`O=C(COC(=O)c1ccc(S(=O)(=O)N2CCCC2)cc1)Nc1cccc(F)c1` gave JMJD2A Tudor -23%, HP1b chromo inh 31%, G9a block 5µM*, L3MBTL1 block 1%, BAZ2B block 14% and PI5P4Ka inh 1.
For COc1cc(NC(=O)Nc2ccc3c(c2)OCO3)cc(OC)c1OC the results were JMJD2A Tudor -15%, HP1b chromo inh 8%, G9a block inconclusive and PI5P4Ka inh 2.
For COC(=O)c1c(NC(NC(=O)C(C)C)C(Cl)(Cl)Cl)sc2c1CCCC2 (stereo not given) the results were JMJD2A Tudor -1%, HP1b chromo inh 44%, G9a block inconclusive, L3MBTL1 block -5%, BAZ2B block -30% and PI5P4Ka inh 1.
For O=C(O)c1cc(-c2ccco2)[nH]n1 the results were JMJD2A Tudor 79µM*, HP1b chromo inh 25%, G9a block inconclusive, L3MBTL1 block -23%, BAZ2B block 4% and PI5P4Ka inh -13.
For O=C(NCCc1ccccc1)c1ccc2c(c1)N(Cc1ccc(Cl)cc1)C(=O)CS2 the results were JMJD2A Tudor -2%, HP1b chromo inh 35%, G9a block 18%[59 µM] and BAZ2B block 5%.
`CCCc1nc2ccccc2c(C(=O)N(CC)CC(=O)NCc2cccs2)c1CC` gave JMJD2A Tudor 3%, HP1b chromo inh 22%, G9a block 35µM*, L3MBTL1 block 4%, BAZ2B block 8% and PI5P4Ka inh -2.
Screening O=C(Cc1ccccc1)NCc1ccc2c(c1)OCO2 returned JMJD2A Tudor -19%, HP1b chromo inh 38%, G9a block inconclusive, BAZ2B block -24% and PI5P4Ka inh -2.
Screening Cc1c(C(=O)O)sc2nc(SCC(=O)Nc3ccc(S(=O)(=O)NCCCC(=O)O)cc3)[nH]c(=O)c12 returned JMJD2A Tudor 0%, HP1b chromo inh 65%, G9a block -34%, BAZ2B block inconclusive and PI5P4Ka inh -70*.
CCCCn1c(N)c(N(CC(C)C)C(=O)CSCc2c(C)noc2C)c(=O)[nH]c1=O was read as JMJD2A Tudor -5%, HP1b chromo inh 16%, G9a block 45µM*, L3MBTL1 block -8%, BAZ2B block -15% and PI5P4Ka inh -6.
For Cc1cc(C)n(-c2ccc(C(=O)OC(C)C(=O)Nc3ccc(C(N)=O)cc3)cc2)n1 (stereo not given) the results were JMJD2A Tudor -1%, HP1b chromo inh 20%, G9a block 79µM*, L3MBTL1 block -3%, BAZ2B block 0% and PI5P4Ka inh 1.
CC1CCCCN1C(=O)COC(=O)c1ccc(S(C)(=O)=O)c([N+](=O)[O-])c1 (stereo not given) was read as JMJD2A Tudor inconclusive and HP1b chromo inh 50%.
`Cc1nnc(N2CCCC(C(=O)Nc3cccc(C(F)(F)F)c3)C2)c2nn(-c3ccccc3)c(C)c12` (stereo not given) gave JMJD2A Tudor -5%, HP1b chromo inh 20%, G9a block -26%[59 µM] and BAZ2B block 2%.
`O=C(CSc1nnc(-c2cccs2)n1Cc1ccco1)Nc1ccc2c(c1)OCO2` gave JMJD2A Tudor -32%, HP1b chromo inh 16%, G9a block -41%[12.7 µM], L3MBTL1 block inconclusive, BAZ2B block inconclusive and PI5P4Ka inh 0.
For CCN(CC)c1ccc(/C=C2/C(=O)c3ccc(C(=O)O)cc3C2=O)cc1 the results were JMJD2A Tudor inconclusive, HP1b chromo inh 35µM*, G9a block 13µM*, L3MBTL1 block 25µM*, BAZ2B block 25µM* and PI5P4Ka inh -92*.
For COc1cc2c(cc1OC)C(Cc1ccccc1[N+](=O)[O-])=NCC2 the results were JMJD2A Tudor -23%, HP1b chromo inh 7% and PI5P4Ka inh 0.
For N#Cc1nc(COc2ccccc2F)oc1NCc1ccc(F)cc1 the results were JMJD2A Tudor -30%, HP1b chromo inh -8%, G9a block 35µM*, L3MBTL1 block -18%, BAZ2B block inconclusive and PI5P4Ka inh -5.
For COc1ccc(OC)c(CN2CCSCC2)c1 the results were JMJD2A Tudor 1.8µM*, HP1b chromo inh inconclusive, G9a block 11µM*, L3MBTL1 block -3%, BAZ2B block inconclusive and PI5P4Ka inh 8.
For Cc1ccc(C(=O)Nc2nnc(CC(=O)N/N=C/c3ccc(O)c(O)c3)s2)cc1 the results were JMJD2A Tudor inconclusive, HP1b chromo inh -24%, G9a block -31%[2.33 µM], BAZ2B block 79µM* and PI5P4Ka inh -58*.
Cn1cnc2cc(NCc3ccc(Cl)cc3)ccc21 was read as JMJD2A Tudor inconclusive, HP1b chromo inh -19%, G9a block 45µM*, L3MBTL1 block -13%, BAZ2B block inconclusive and PI5P4Ka inh -1.
`COC(=O)[C@@]1(Cc2ccc(OC)cc2)[C@H]2c3cc(C(=O)N4CCCC4)n(CCN4CCNC4=O)c3C[C@H]2CN1C(=O)c1ccccc1` gave G9a block 79µM*, L3MBTL1 block -8% and BAZ2B block -11%.
CCN(CC)c1nn2c(=O)c(C(=O)NCc3ccc(F)cc3)cnc2s1 was read as JMJD2A Tudor -11%, HP1b chromo inh 25%, G9a block 3%[59 µM] and BAZ2B block -11%.
`Cc1ccc2oc(=O)n(CCNC(=O)Nc3ccc(Cl)cc3)c2c1` gave JMJD2A Tudor -17%, HP1b chromo inh 39%, G9a block 2%[59 µM] and BAZ2B block -8%.
CCOC(=O)C1CCN(S(=O)(=O)c2c(Cl)ccc3nonc23)CC1 was read as G9a block 50µM* and BAZ2B block -17%.
`CSc1ccc(CN(C)C(=O)C(c2ccccc2)c2ccccc2)cc1` gave JMJD2A Tudor -1%, HP1b chromo inh 41%, G9a block 83%, BAZ2B block 6% and PI5P4Ka inh -2.
